Compounds with a hit are over-represented: about 19% of the library has one in this group of screens.
TGFb SMAD3 inh – qHTS for Inhibitors of TGF-b; hit rate 1.2% among 410,000; HepG2 CAGA-GFP TGF-b/SMAD3 reporter, GFP fluorescence, 18 h; TGF-beta stimulated, 500 pg/mL final; Potency, µM (highest dose often 46.1 µM), inactives show at the highest dose activity, negative = inhibition, usual class: inhibitors; further: potency means the concentration at half of the fitted maximal effect; on the % scale 0 is the no-effect control and ±100 the full control effect; nearly all actives have a fitted effect of over 65% in size
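HEPG2 CAGA-GFP, 1000 cells/well; 2 h settle, 37 C; cpd via pin tool; TGF-b 500 pg/mL final; 18 h, 37 C; GFP imaging ex488/em500-530; %Activity normalised to -TGF-b and +DMSO controls; CRC fit, curve class.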
DT40 TDP1 no CPT – qHTS for Inhibitors of human tyrosyl-DNA phosphodiesterase 1 (TDP1): qHTS in cells in absence of CPT; DT40 Tdp1-/- hTDP1 cells, no CPT, ATP luminescence, 48 h; AID 686978, 2013; Potency, µM (doses to about 46.2 µM), inactives show at the highest dose activity change, negative = growth inhibition, most hits filed as inhibitors; hit rate 15% among 420,000; further: potency means the concentration at half of the fitted maximal effect; on the % scale 0 is the no-effect control and ±100 the full control effect; nearly all actives have a fitted effect of over 55% in size
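Compound effects on proliferation are scored in DT40 Tdp1-/-;hTDP1 cells in the absence of CPT. ATP levels (CellTiter-Glo luminescence) are recorded after a ≥48 hr, 37 °C incubation.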
IL-1B inflam inh – qHTS for Inhibitors of Inflammasome Signaling: IL-1-beta AlphaLISA Primary Screen | hit rate 4.7% among 360,000 | activity change, % at 57.5 µM | THP-1 LPS/ATP IL-1B secretion, AlphaLISA, 16 h; stronger effect = lower value; in the data active means activity change below about -50%; inconclusive means mostly about -30% to -49%; further: on the % scale 0 is the no-effect control and ±100 the full control effect
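THP-1 cells pretreated 1 hr with compounds (up to 57.5 uM final), then stimulated with LPS (250 ng/mL final) plus ATP (1.25 mM final); secreted IL-1B measured by AlphaLISA after 16 hr, decreased signal indicating inhibition.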
HepG2 tox – qHTS for Inhibitors of TGF-b: Cytotox Counterscreen. HepG2 CAGA-GFP viability, ATP luminescence, 18 h. Potency, µM (doses to about 46.1 µM), for inactives: top-dose activity change, negative = cytotoxicity, most hits filed as cytotoxic. hit rate 0.76% among 410,000; further: potency means the concentration at half of the fitted maximal effect
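HepG2 CAGA-GFP cells (1000/well, DMEM with 1% FBS) received compound, then TGF-beta at 500 pg/mL final, and were incubated 18 hours at 37 degrees C. Viability was read by CellTiter-Glo luminescence. Media-only wells were set as complete cell-killing and DMSO as no toxicity.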
ASM inhibitor – Inhibitors of Secretory Acid Sphingomyelinase (S-ASM): qHTS. Potency, µM (series often up to 57.5 µM), without a hit: at the highest dose activity change, negative = inhibition, hits mostly inhibitors. placental ASM, HMU-PC fluorogenic substrate, 60 min. hit rate 0.006% among 340,000; further: potency means the concentration at half of the fitted maximal effect
Target sequence (P17405 47-631 limits assumed): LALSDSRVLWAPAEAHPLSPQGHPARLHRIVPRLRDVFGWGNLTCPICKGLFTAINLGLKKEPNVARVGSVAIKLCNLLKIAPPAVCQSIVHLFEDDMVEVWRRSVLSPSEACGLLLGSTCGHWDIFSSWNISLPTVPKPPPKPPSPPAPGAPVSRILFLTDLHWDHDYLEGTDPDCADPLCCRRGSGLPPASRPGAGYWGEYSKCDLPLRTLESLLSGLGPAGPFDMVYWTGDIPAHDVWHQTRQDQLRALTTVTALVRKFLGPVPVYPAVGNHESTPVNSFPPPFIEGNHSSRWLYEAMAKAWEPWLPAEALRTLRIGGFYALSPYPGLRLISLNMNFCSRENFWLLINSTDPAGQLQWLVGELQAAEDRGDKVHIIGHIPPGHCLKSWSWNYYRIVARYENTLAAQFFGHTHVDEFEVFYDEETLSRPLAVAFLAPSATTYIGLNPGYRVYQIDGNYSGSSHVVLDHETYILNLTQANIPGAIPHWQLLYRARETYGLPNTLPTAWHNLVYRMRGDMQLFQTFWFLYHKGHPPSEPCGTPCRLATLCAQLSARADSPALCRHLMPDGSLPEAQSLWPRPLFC
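Fluorescence read-out (Ex 386 nm, Em 447 nm) after stopping the reaction at pH 10. Enzyme: ASM from human placenta; substrate HMU-PC0, 9 uM final; 60 min, 37 °C. Compound preincubation 10 min, ambient temperature.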
DT40 TDP1 CPT – qHTS for Inhibitors of human tyrosyl-DNA phosphodiesterase 1 (TDP1): qHTS in cells in presence of CPT; chicken DT40 Tdp1-/-;hTDP1 cells + 20 nM CPT, ATP luminescence, 48 h; Potency, µM (highest dose often 46.2 µM), for the others: at the highest dose activity change, negative = growth inhibition, usual class: inhibitors; hit rate 12% among 420,000; AID 686979, 2013; further: potency means the concentration at half of the fitted maximal effect; on the % scale 0 is the no-effect control and ±100 the full control effect; nearly all actives have a fitted effect of over 55% in size
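Cell growth measured by CellTiter-Glo luminescence after a minimum 48 h, 37 C compound exposure with 20 nM CPT in Tdp1-knockout DT40 cells stably expressing hTDP1, seeded 400/well; qHTS titration format.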
Starred values were filed as active, the others as inactive; ? = inconclusive; nt = not tested or not shown; [ ] = remark or other dose. Unless noted, the call rests on the fitted dose curve; in most records, active means well fitted curve in the direction sought with a large enough effect; inconclusive means small, poorly fitted or top-dose-only effect, or another doubt; inactive means no such curve, though single readings can be large; an effect the other way counts as inactive or inconclusive.

SMILES	TGFb SMAD3 inh	DT40 TDP1 no CPT	IL-1B inflam inh	HepG2 tox	ASM inhibitor	DT40 TDP1 CPT
CCOc1ccc(S(=O)(=O)O)c2cccnc12	nt	-4%	nt	nt	nt	-6%
CC(NC(=S)Nc1ccc(OC(F)F)cc1OC(F)F)C(C)(C)C (configuration not stated)	?	?	-91*	-38%	5%	?
CC(=NNc1nc2ccccc2o1)c1ncccn1	?	13µM*	-7	-37%	-3%	-115%
O=c1[nH]nnc2c1cnn2-c1ccccc1	-7%	-4%	10	-11%	-1%	6%
CCSc1nc2ccccc2c(OCc2cc(C(=O)OC)ccc2OC)c1C(=O)OC	-22%	?	nt	-22%	nt	18µM*
N#C/C(=C/C1=C(N2CCOCC2)C(=C/c2cccc([N+](=O)[O-])c2)/CC1)C(=O)Nc1ccccc1F	-8%	8.2µM*	1	2%	-5%	10µM*
CN(C)S(=O)(=O)c1ccc(NC(=S)NC(=O)c2cccs2)cc1	-1%	?	-2	-17%	-1%	?
CCOc1cc(CNC(=O)c2ccc3c(c2)N(C)C(=O)C2CCCCN32)cc(OCC)c1OCC (configuration not stated)	0%	?	nt	-35%	nt	?
Cc1ccc(C(=O)Nc2ccc3c(c2)OCO3)cc1S(=O)(=O)N1CCOCC1	0%	-21%	-3	-15%	0%	6%
CC1C(=O)N(Cc2cn(CC3CCCCC3)nn2)CCS(=O)(=O)N1Cc1ccc(-c2ccccc2)cc1 (configuration not stated)	?	15µM*	-18	-39%	nt	23µM*
O=C(Nc1ncc(Cc2ccccc2Cl)s1)c1ccc2c(c1)CC(c1ccccc1)OC2=O (configuration not stated)	26%	-28%	nt	4%	nt	-22%
O=C(O)CSc1c(Cl)c(=O)oc2ccc(Cl)cc12	3%	2%	10	0%	nt	-5%
Cn1cc(-c2cc3n(n2)CCC(=O)N3CC(=O)NCc2ccc(Cl)cc2)c2ccccc21	-28%	-29%	nt	-24%	nt	-28%
C[C@H]1CN([C@@H](C)CO)C(=O)CCCn2nncc2CO[C@H]1CN(C)S(=O)(=O)c1ccc(F)cc1	7%	-3%	29	24%	nt	-3%
COc1cc(F)cc(C2=CC(=O)C[C@H](c3ccc(F)cc3)C2)c1	-26%	?	?	-7%	1%	?
COc1ccc(CNS(=O)(=O)c2ccc3c(c2)N(C(C)=O)CC(C)S3)cc1 (configuration not stated)	-25%	9.2µM*	-3	-19%	0%	?
O=C(Nc1ccc(F)c(F)c1)c1ccc(F)c(S(=O)(=O)N2CCC3(CC2)OCCO3)c1	-8%	13µM*	-60*	-9%	-1%	16µM*
O=C(NNC1=C(C(=O)C(F)(F)F)CCC1)c1cccc(Cl)c1	?	6.5µM*	73	10µM*	-2%	5.8µM*
O=C(Nc1cc(Cl)cc(Cl)c1)C1CCC(=O)N1Cc1ccccc1Cl (configuration not stated)	-8%	?	?	-46%	-4%	23µM*
N#CC(=C1NC(=O)c2ccccc21)c1nc2ccccc2n1CCO	?	8.2µM*	-74*	7%	nt	?
CCOc1ccc(NC(=O)N2CCN(Cc3cc(=O)n4nc(-c5ccc(OC)cc5)sc4n3)CC2)cc1	0%	-20%	nt	4%	nt	-2%
Cc1ccc(/C=C/C(=O)c2c(C)cc(C)[nH]c2=O)cc1	-4%	11µM*	-94*	-48%	-2%	8.9µM*
Cc1cc(Br)cn2c(Cc3cccc(F)c3)c(-c3ccccc3)nc12	?	18µM*	0	-4%	nt	29µM*
CCc1ccccc1Nc1nn2c(=O)c3ccc(C(=O)NCc4cccs4)cc3nc2s1	-20%	21µM*	nt	-34%	nt	?
COc1ccc(C2c3c(ncn(CCCO)c3=N)Oc3ccc4ccccc4c32)cc1OC (configuration not stated)	?	18µM*	-100*	-63%	-6%	15µM*
SMILES	TGFb SMAD3 inh	DT40 TDP1 no CPT	IL-1B inflam inh	HepG2 tox	ASM inhibitor	DT40 TDP1 CPT
CC1=C(C(=O)Nc2ccc(Cl)cc2)C(C(C)C)n2nc(SCc3cccc(C)c3)nc2N1 (configuration not stated)	-4%	?	nt	0%	nt	?
C/C(CC(=O)Nc1ccccc1C#N)=N\NC(=O)c1ccncc1	-4%	7%	-6	-10%	-2%	27%
O=C(Cc1ccc[nH]c1=O)c1ccc(F)cc1	2%	-9%	nt	2%	nt	-1%
CCCc1cc2c(=O)c(-c3ccc4c(c3)OCCO4)coc2cc1OC(=O)c1ccco1	3%	?	1	5%	-2%	?
Cc1sc2ncnc(NCCN3CCOCC3)c2c1C	-18%	18µM*	4	8%	0%	13µM*
FC(F)(F)c1cnc(N2CCN(C(=S)NCc3ccccc3)CC2)c(Cl)c1	?	21µM*	-93*	-29%	-8%	?
Cc1ccc2oc(=O)c3cc(C(=O)NCCCN4CCCC(C)C4)sc3c2c1 (configuration not stated)	4%	?	0	8%	-4%	?
COc1cc(/C=C/c2cncc(/C=C/c3cc(OC)c(OC)c(OC)c3)c2)cc(OC)c1OC	18%	-12%	nt	3%	nt	-7%
COCCCN1C(=O)C2C(C(=O)Nc3cc(C)cc(C)c3)C3C=CC2(O3)C1C(=O)NC1CCCCC1 (configuration not stated)	-13%	-17%	-6	-8%	7%	5%
Cc1ccc(SC[C@H](Cc2ccccc2)N2CC[C@@H](NC(=O)OCc3ccccc3)CCC2=O)cc1	-15%	13µM*	nt	4%	nt	18µM*
Clc1nc(Cl)c2ncn(-c3ccccc3)c2n1	-20%	13µM*	-103*	-70%	8%	8.2µM*
CCOC(=O)c1c(NC(=O)Cc2ccccc2)sc2c1CCN(CC)C2	-21%	?	?	-23%	5%	?
O=C(Nc1ccccc1C(=O)O)c1cc(S(=O)(=O)Nc2cccc(F)c2)ccc1Cl	-7%	?	13	-4%	17%	-20%
CNC(=S)NNC(=O)c1cc(C(C)(C)C)nn1Cc1ccc(F)cc1	-16%	16µM*	0	4%	5%	?
O=C(CSc1nnc(C2COc3ccccc3O2)o1)N1CCCCC1 (configuration not stated)	10%	-9%	-4	-15%	0%	-8%

Screening results from PubChem.
